# This is a sample that favours compounds with a hit; in the whole collection about 7.1% have one here.
# IL-1B inflam inh – inflammasome signaling inhibition, IL-1 beta readout; THP-1 LPS/ATP IL-1B secretion, AlphaLISA, 16 h; stronger effect = lower value; activity change, % at 57.5 µM; actives 4.7% (n = 360,000); AID 743279; in the data active = activity change below about -50%; inconclusive = mostly about -30% to -49%; also: % is scaled to controls: 0 for no effect and ±100 for the full control effect
#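 Secreted IL-1B measured by AlphaLISA bead assay after 16 h compound exposure of THP-1 cells; compounds (final up to 57.5 uM) added 1 h before LPS (250 ng/mL) and ATP (1.25 mM) stimulation; lower signal means less secretion.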
# SW480 rereplic – DNA re-replication induction in SW480 cells. actives 1.8% (n = 340,000). AID 624297. SW480 DNA re-replication, Hoechst DNA content imaging, 48 h. Potency, µM (highest dose often 46.1 µM), for inactives: at the top dose re-replication activation, hits mostly activators; also: potency is read from the fitted curve at half-maximal effect; % of control where 0% means no effect; nearly all actives have a fitted effect of over 55% in size
#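 Per well, 250 cells were exposed to pinned compound for 48 hr. Nuclear DNA was visualised with Hoechst (40 min, 37 C) and total object intensity recorded by fluorescence scanning.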
# ATXN viability – reduces viability in counter-screen for ATXN expression inhibitors; S2 cells (HEK-293 line with an ATXN2-luciferase reporter) viability, CellTiter-Fluor protease fluorescence, 24 h; Potency, µM (doses to about 56.7 µM), actives largely listed as cytotoxic; actives 0.49% (n = 400,000); also: potency is read from the fitted curve at half-maximal effect; nearly all actives have a fitted effect of over 40% in size
# PINK1 modulator – PINK1 expression modulation; AID 624263; Potency, µM (top dose mostly 76.6 µM), for the others: top-dose activation (PINK1 increase), usual class: activators; actives 0.2% (n = 410,000); PINK1 immunofluorescence, high-content cytometry, 24 h; active = well fitted activation curve with a large enough effect; inconclusive = small, poorly fitted or top-dose-only effect; cell line not stated here; also: potency is read from the fitted curve at half-maximal effect; % of control where 0% means no effect; nearly all actives have a fitted effect of over 65% in size
#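 A stable cell line was treated with compounds at 5 concentrations for 24 hours, with CCCP as control. PINK1 levels and mitochondrial localization were measured by immunofluorescence with mitochondrial, cell and nuclear markers after fixation, read by laser-scanning cytometry.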
# MCF10A rerep – DNA re-replication induction in MCF 10a cells | MCF 10A DNA re-replication, Hoechst nuclear intensity, 48 h | Potency, µM (doses to about 46.1 µM), for the others: at the top dose activity, positive = re-replication, actives largely listed as activators | actives 2.9% (n = 350,000); also: potency is read from the fitted curve at half-maximal effect; % of control where 0% means no effect; nearly all actives have a fitted effect of over 50% in size
# ATXN2 expr inh – ATXN2 expression inhibition. HEK-293 ATXN2-luciferase reporter, luminescence, 24 h. Potency, µM (top dose mostly 57 µM), for the others: top-dose activity change, negative = inhibition, usual class: inhibitors. actives 0.72% (n = 360,000); also: potency is read from the fitted curve at half-maximal effect; % is scaled to controls: 0 for no effect and ±100 for the full control effect; nearly all actives have a fitted effect of over 55% in size
#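 qHTS (up to 57 uM final) was run with 24 h compound exposure of reporter cells at 37 °C. Each well was multiplexed: SteadyGlo luminescence measured ATXN2-luciferase expression after a fluorogenic Gly-Phe-AFC viability readout (25 uM final).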
# The depositor's hits bear a star; i = inactive; ? = inconclusive; / = not tested or not shown; [ ] = dose if it differs, or a comment. Unless noted, calls follow the shape of the dose curve; as a rule, active = well fitted curve in the direction sought with a large enough effect; inconclusive = small, poorly fitted or top-dose-only effect, or another doubt; inactive = no such curve, though single readings can be large; an effect the other way counts as inactive or inconclusive.
SMILES,IL-1B inflam inh,SW480 rereplic,ATXN viability,PINK1 modulator,MCF10A rerep,ATXN2 expr inh
Cc1nccn1-c1c([N+](=O)[O-])c(=O)n(C)c2ccccc12,-91.6*,-2.4%[9.22 µM],?,-0.4%,10.3µM*,8.1%
COc1ccc(-n2nnnc2C(c2cc3ccccc3o2)N2CCC(n3c(=O)[nH]c4ccccc43)CC2)cc1 (stereo not given),0.0,/,7.94µM*,1.7%,/,7.94µM*
CCP(=S)(CC)c1ccc(N(C)C)cc1,17.4,?,i,0.9%,-43.7%,-11.4%
C=CCC1(C(C)CC)C(=O)NC(=O)NC1=O (stereo not given),/,/,i,/,/,2.6%
COC(=O)[C@]1(C)N[C@H](CN(C)S(=O)(=O)c2ccc(-c3ccccc3)cc2)[C@@H]2C(=O)N(Cc3ccccc3)C(=O)[C@@H]21,-5.2,4.0%,i,0.6%,?,-2.2%
FC(F)(F)c1ccc(CNCCc2c[nH]c3ccccc23)cc1,-16.2,-0.3%,i,13.2%,?,-32.8%
N#CC(C#N)=Cc1ccc(C=C(C#N)C#N)cc1,-82.8*,?,?,7.2%,?,?
CN1C(=O)c2ccccc2Sc2ccc(NC(=O)c3ccc(C(F)(F)F)cc3)cc21,/,/,?,16.1%,/,?
CCCN1CCCC2Cc3nc(N)ncc3CC21 (stereo not given),/,-2.3%,/,/,0.2%,/
O=C(CCCCl)c1ccc(F)cc1,/,/,i,/,/,16.4%
ClCCN(CCCl)c1ccc(C=Nc2ccncc2)cc1,/,/,/,-0.1%,/,/
COc1ccc(Nc2c(-c3cc(Br)ccc3O)nc3ncccn23)cc1OC,/,/,?,5.5%,/,-3.3%
C[C@H]1CC[C@@H]2[C@@H](C)[C@H]3[C@H](C[C@H]4[C@@H]5CC=C6C[C@@H](O[C@@H]7O[C@H](CO)[C@H](O)[C@H](O[C@@H]8O[C@H](CO)[C@@H](O)[C@H](O)[C@H]8O)[C@H]7O[C@@H]7O[C@@H](C)[C@H](O)[C@@H](O)[C@H]7O)CC[C@]6(C)[C@H]5CC[C@]34C)N2C1,-98.5*,?,/,-0.5%,2.6%,?
CCN(CC)C(=O)c1ccc(C2=CC3(CCNCC3)Oc3cccc(O)c32)cc1,/,/,/,/,/,-4.1%
CC(=O)Oc1ccc2c3c1O[C@H]1[C@@H](OC(C)=O)C=C[C@H]4[C@@H](C2)N(C)CC[C@@]341,/,/,i,/,/,/
COc1ccc(C(c2nnnn2-c2ccc(OC)cc2)N2CCC(n3c(=O)[nH]c4ccccc43)CC2)cc1 (stereo not given),?,/,?,0.1%,/,?
Nc1c(C(=O)NCC2CCCO2)c2nc3ccccc3nc2n1Cc1ccco1 (stereo not given),-71.5*,13µM*,/,-2.0%,2.59µM*,?
O=c1[nH]c2ccccc2n1C1CCN(C(c2cc3ccccc3o2)c2nnnn2-c2ccc3c(c2)OCCO3)CC1 (stereo not given),?,/,?,0.5%,/,12.6µM*
C=C1C/C(=C\C)C(=O)O[C@@H]2CCN3CC=C(COC(=O)[C@@]1(C)O)[C@H]23,/,/,i,/,/,/
CN(C)c1ccc(C=C2C(=O)NC(=O)NC2=O)cc1,-5.3,3.0%,i,0.2%,5.7%,-28.4%
Cn1c(=O)oc2cc(NC(=O)CCl)ccc21,-80.0*,?,/,1.7%,17.5%,?
CN(C)c1ccc(/C=C/[N+](=O)[O-])cc1,-63.6*,?,i,6.3%,-0.2%,29.8%
C[C@@H]1O[C@@H](O[C@@H]2C=C3CC[C@@H]4[C@@H](CC[C@]5(C)[C@H](c6ccc(=O)oc6)CC[C@@]45O)[C@@]3(C)CC2)[C@H](O)[C@H](O)[C@H]1O,/,/,/,-1.2%,/,0.0193µM*
CCN(CC)c1ccc(C=C2C(=O)NC(=S)NC2=O)cc1,-97.3*,143.5%,?,-0.1%,?,/
CN(C)CCN=Cc1c(O)n(CCC2=CCCCC2)c(=O)[nH]c1=O,-17.5,-3.8%,i,0.3%[38.3 µM],-1.0%,-10.6%
SMILES,IL-1B inflam inh,SW480 rereplic,ATXN viability,PINK1 modulator,MCF10A rerep,ATXN2 expr inh
CC(C)(C)NCC(O)c1cc(Cl)c(N)c(C(F)(F)F)c1 (stereo not given),/,1.6%,?,/,-3.8%,3.1%
O=C1NC(=O)C2(CCCc3ccc(N(CCCl)CCCl)cc32)N1 (stereo not given),-6.4,16.4µM*,i,-1.3%,18.4µM*,?
CNC(=O)O/N=C/C(C)(C)S(C)=O (stereo not given),/,/,/,0.6%,/,/
Cc1cccc(N2CCN(C(=O)C34CC5CC(CC(C5)C3)C4)CC2)c1C,16.0,3.4%,i,0.2%,?,-3.4%
N#Cc1ccc(CN2CC[C@@]3(CCCN(C(=O)Oc4ccccc4)C3)C2)cc1,/,/,/,-0.9%,/,/
Cc1c(P(=S)(c2ccccc2)c2ccccc2)[n+]2ccccc2n1C/C=C/c1ccccc1,/,/,14.1µM*,?,/,?
Cc1cc(N(CCCl)CCCl)ccc1C=NNC(=O)Cc1cc(=O)oc2cc(O)ccc12,-59.3*,?,i,0.2%,7.8%,-36.3%
CC(=O)O[C@H]1C(=O)[C@@]2(C)C([C@H](OC(=O)c3ccccc3)[C@]3(O)C[C@H](OC(=O)[C@H](O)[C@@H](NC(=O)Cc4ccccc4)c4ccccc4)C(C)=C1C3(C)C)[C@]1(OC(C)=O)CO[C@@H]1C[C@@H]2O (stereo not given in full),-4.7,4.61µM*,?,5.3%,?,0.0%
COc1cc2c(cc1OC)CN(c1ccc([N+](=O)[O-])c(C(F)(F)F)c1)CC2,-51.2*,1.2%,i,9.1%,?,-38.8%
C=CCNC(=O)c1c(N)n(CCN2CCOCC2)c2nc3ccccc3nc12,?,7.6%,i,-6.3%[38.3 µM],5.8µM*,3.3%
COc1ccccc1CCNC1CCC(C(C)(C)C)CC1 (stereo not given),-65.0*,?,?,3.2%[38.3 µM],?,?
Cc1cccc(N2C(=O)NC(=O)/C(=C\C=C\c3ccco3)C2=O)c1,-95.6*,?,?,1.9%,14.6µM*,?
CN1CCN(CCOC2c3ccccc3CSc3ccc(Cl)cc32)CC1 (stereo not given),-87.1*,?,?,-4.2%,23.1µM*,-26.3%
CC(C)CC1C(=O)N(Cc2cn(CC3CCCCC3)nn2)CCS(=O)(=O)N1Cc1ccc(-c2ccc(F)nc2)cc1 (stereo not given),-3.0,/,?,2.3%,/,?
CC[C@@]1(O)C(=O)OCc2c1cc1n(c2=O)Cc2cc3c(N)cccc3nc2-1,-112.2*,1.0%,?,0.1%,-64.6%,-9.7%
CN(C(=O)Oc1cccc2cccnc12)c1ccccc1,1.2,3.0%,i,1.7%[38.3 µM],1.1%,4.3%
CN(C)[C@@H](Cc1ccccc1)c1ccccc1,/,0.9%,/,/,10.3%,/
CCN1/C(=C/C=C/C2=[N+](CC)c3ccccc3C2(C)C)C(C)(C)c2ccccc21,-104.6*,/,7.94µM*,-1.9%,/,/
CN(Cc1ccccc1)C(=O)c1ccc(NC(=O)C2CCN(C(=O)OC(C)(C)C)CC2)cc1,46.4,5.9%,?,1.6%,-4.7%,25.1µM*
